Screens as filed in PubChem.
Keap1-Nrf2 PPI = Keap1-Nrf2 (human) interaction inhibition | Q14145 | Keap1 Kelch-Nrf2 peptide fluorescence polarization, 1536-well | inhibition, % at 9.4 µM | 340,000 tested, 0.15% active | AID 504523; in the data active = inhibition above about 12%; inconclusive = no clear call, values can overlap the other calls; inactive = below about 7.3%;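 note: human Keap1 Kelch domain with fluorescein labeled Nrf2 9mer peptide probe; 0% = neutral control wells and 100% = peptide positive control; higher means more block of Keap1 binding to Nrf2 peptide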
Target sequence (Q14145 whole entry, looked up, the tested form may be a part): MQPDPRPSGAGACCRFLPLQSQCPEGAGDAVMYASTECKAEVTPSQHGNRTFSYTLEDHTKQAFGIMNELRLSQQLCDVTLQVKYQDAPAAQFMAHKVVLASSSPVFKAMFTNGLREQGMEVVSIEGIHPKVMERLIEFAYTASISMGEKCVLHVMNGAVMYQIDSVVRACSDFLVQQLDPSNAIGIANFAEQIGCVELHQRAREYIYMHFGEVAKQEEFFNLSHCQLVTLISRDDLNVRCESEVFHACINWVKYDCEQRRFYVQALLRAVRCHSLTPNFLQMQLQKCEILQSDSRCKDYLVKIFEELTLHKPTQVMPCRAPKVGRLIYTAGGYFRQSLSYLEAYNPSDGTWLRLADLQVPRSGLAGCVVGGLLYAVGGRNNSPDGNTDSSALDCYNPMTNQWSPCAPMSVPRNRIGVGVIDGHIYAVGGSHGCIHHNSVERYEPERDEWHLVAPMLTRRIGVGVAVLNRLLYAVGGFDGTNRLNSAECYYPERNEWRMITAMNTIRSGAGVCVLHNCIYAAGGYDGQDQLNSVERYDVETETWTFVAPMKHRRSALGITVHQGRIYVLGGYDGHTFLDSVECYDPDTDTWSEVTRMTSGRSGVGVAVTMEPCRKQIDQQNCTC
Cardiac RTF inh = cardiac RTF calcium desensitization. P19429+P45379. IANBD-labeled cardiac RTF, Ca2+ fluorescence. inhibition, % at 7.15 µM. 340,000 tested, 0.12% active. AID 493244;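 active = inhibition above the mean inhibition of all tested compounds plus 3 SD, cut at about 17% in these data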;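 note: assay run at fixed EC70 calcium of 1.6 mM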
eLon inh = inhibitors of E. coli Lon protease; P0A9M0; purified E. coli Lon protease, fluorescence polarization; inhibition, % at 7.94 µM; 360,000 tested, 0.42% active; AID 602123; in the data active = inhibition above about 13%, passing the limit was not always enough;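 note: 0% = enzyme with probe and DMSO and 100% = no enzyme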
LANA DNA inh = blocks KSHV LANA C-terminal domain binding to DNA. MBP-C-LANA/FAM-LBS DNA binding, fluorescence polarization. inhibition, % at 9 µM. 340,000 tested, 0.078% active;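 active = highest replicate inhibition at or above 60% at 9 µM, even if other replicates fall short; inactive = all replicates below 60% inhibition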;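 note: 0% = neutral control wells and 100% = 4 µM acridine orange control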
cardiac RTF act = increases calcium sensitivity of human cardiac regulated thin filaments. 340,000 tested, 0.24% active. activation, % at 7.2 µM. P19429+P45379. IANBD-labeled TnC RTF fluorescence at EC20 calcium; 0% EC20 calcium, 100% full calcium;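 active = activation above the mean over all tested compounds plus 3 SD, cut at about 30% in these data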;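 note: rise in fluorescence read as greater calcium sensitivity of cardiac thin filaments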
eLon confirm = E. coli Lon inhibition confirmation; AID 602230; purified E. coli Lon, fluorescence polarization; shares compounds with eLon inh; 1,400 tested, 31% active; inhibition, % at 7.94 µM; in the data active = inhibition above about 16%;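 note: 0% = enzyme with probe and DMSO and 100% = no enzyme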
The depositor's hits bear a star; u = inconclusive; x = no result given; + = active, no number. A selection: hits, their analogues and other compounds. The true share with any hit is near 0.82%.

SMILES	Keap1-Nrf2 PPI	Cardiac RTF inh	eLon inh	LANA DNA inh	cardiac RTF act	eLon confirm
COC(=O)c1ccc(-c2nc(CN3CCN(C(=O)c4ccco4)CC3)c(C)o2)cc1	x	x	14.9*	x	x	-1.6
O=C1c2ccccc2C(O)N1Cc1ccc2c(c1)OCO2 (stereo unspecified)	-5.9	-0.5	15.4*	-0.5	0.4	-0.6
CC(NC(=O)c1ccco1)C1CCCO1 (stereo unspecified)	-3.3	-4.9	-1.7	0.6	5.6	x
Cc1ccnc(N2C(=O)c3cccc4c([N+](=O)[O-])ccc(c34)C2=O)c1	-3.7	-29.2	53.2*	1.1	16.4	64.2*
CCCc1nn(C)c(C(=O)Nc2cccc(Cl)c2)c1Cl	-3.7	3.6	30.2*	0.6	-0.7	2.1
CC1CCc2c(nc3nc[nH]n3c2=O)C1 (stereo unspecified)	-1.6	7.9	-1.0	2.2	-3.9	x
O=C(OCc1c(F)cccc1Cl)c1cc([N+](=O)[O-])ccc1N1CCOCC1	-3.8	-20.8	-3.6	1.4	0.0	x
CC(=O)Nc1cccc(-c2ccnc3c2CC(C(=O)Nc2cccc(OC(F)(F)F)c2)O3)c1 (stereo unspecified)	x	x	-9.9	x	x	x
CCN(CC)CCc1nc(-c2ccccc2)no1	2.0	6.8	-4.2	3.2	1.9	x
CCc1[nH]c(=O)[nH]c1C(C)S(=O)(=O)c1ccc(C)cc1 (stereo unspecified)	-8.2	-1.4	-7.0	1.3	-3.0	x
Cc1ccc2nc(-c3ccc(C#N)cc3)c(Cc3cccc(Cl)c3)n2c1	x	x	-8.8	x	x	x
O=C(Oc1ccc2c(c1)O/C(=C\c1ccncc1)C2=O)c1cccs1	-4.6	x	54.5*	3.9	x	23.9*
CC(=O)c1c(Cl)nc2cccc3c2c1-c1ccccc1C3=O	-2.4	-14.6	23.6*	5.0	2.7	27.9*
O=C(c1ccccc1)c1c2c(cc3sc4ccccc4[n+]13)-c1cccc3cccc-2c13	-4.5	-13.5	+	-14.3	3.3	+
CCC(C(=O)NC1CCCC1)N(Cc1ccco1)C(=O)CNS(=O)(=O)c1ccccc1 (stereo unspecified)	-1.2	-9.6	17.0*	-1.5	-3.0	8.3
O=C1CCCC/C1=C\Nc1ccc(C(=O)O)c(O)c1	-3.6	-2.5	44.0*	13.3	3.0	3.1
O=C(O)c1ccc(SCc2ccccc2)nc1	-4.0	-5.4	7.0	0.3	-3.2	x
CCN(CC)C(=O)[C@H]1CC(CC(=O)NCCCN(C)C)C(=O)N2CCc3c([nH]c4ccc(OC)cc34)[C@]12C (stereo partly specified)	-1.3	-5.1	+	0.9	-0.7	-5.8
CCN(C[C@H]1N[C@@](C)(C(=O)OC)[C@H]2C(=O)N(C)C(=O)[C@@H]12)C(=O)COc1ccccc1	-1.3	0.5	0.5	-1.3	5.0	x
COC(=O)Cn1c(O)c(N=NC(=O)CNC(=O)c2ccc3c(c2)OCCO3)c2ccccc21	-1.2	4.1	20.8*	-0.7	5.8	-4.9
COCCn1nnnc1C(C(C)C)N1CCN(C(=O)c2ccco2)CC1 (stereo unspecified)	-0.3	-3.8	-7.4	2.4	1.4	x
N#Cc1cc(Cl)c(N2CCOCC2)cc1C#N	-2.6	-8.7	-6.1	0.2	4.8	x
CC(C)[C@H](NC(=O)OC(C)(C)C)C(=O)N1CCC(C(=O)N[C@@H](C)C(=O)Nc2ccc(F)cc2)CC1	-0.7	-6.1	19.5*	31.8	-6.5	-4.5
Cc1onc(-c2c(Cl)cccc2Cl)c1C(=O)N=C(N)N1CCCC1	1.5	-10.2	32.9*	-0.3	8.9	0.5
O=C(CCN1C(=O)S/C(=C/c2ccccc2)C1=O)Nc1ccc(O)c(C(=O)O)c1	-2.3	-21.9	-12.0	-1.5	1.2	x
SMILES	Keap1-Nrf2 PPI	Cardiac RTF inh	eLon inh	LANA DNA inh	cardiac RTF act	eLon confirm
O=C(CSc1nnnn1-c1ccc2c(c1)OCCO2)N1CCc2ccccc21	2.0	2.1	-10.6	0.7	-0.5	x
COc1cc(OC)c(-c2c3cc(O)c(=O)cc-3oc3cc(O)c(O)cc23)cc1OC	-198.8	-487.7	19.9*	-32.4	894.0*	-54.4
COC(=O)Cn1cnc2c(oc3ccccc32)c1=O	2.2	-8.0	22.3*	0.0	-5.4	-1.9
O=C(OCCN1C(=O)c2cccc3c(N4CCOCC4)ccc(c23)C1=O)c1ccc(Cl)cc1	4.3	-21.1	-21.7	38.6	20.6	x
CC(=O)Nc1ccc(NC(=O)CSc2ccc(-c3ccco3)nn2)cc1	-0.1	-2.7	17.2*	-0.3	3.4	-6.2
CC(C)C[C@H]1CN(CCCC[C@H]2CNC(=O)C(=O)N2CCc2ccccc2)C(=O)C(=O)N1CC1CCCCC1	x	x	-7.9	x	x	x
O=C(O)C1CC(Br)C(Br)CC1C(=O)O (stereo unspecified)	x	x	-2.2	x	x	x
COc1cc2oc(=O)cc(CN3CCN(C(C)=O)CC3)c2cc1Cl	x	x	31.4*	x	x	24.4*
